Structures are written as SMILES. Active and inactive are the calls of the source. No rule for the calls is given here.

Chain of Botulinum neurotoxin type A (Clostridium botulinum) (P0DPI0 whole entry, looked up): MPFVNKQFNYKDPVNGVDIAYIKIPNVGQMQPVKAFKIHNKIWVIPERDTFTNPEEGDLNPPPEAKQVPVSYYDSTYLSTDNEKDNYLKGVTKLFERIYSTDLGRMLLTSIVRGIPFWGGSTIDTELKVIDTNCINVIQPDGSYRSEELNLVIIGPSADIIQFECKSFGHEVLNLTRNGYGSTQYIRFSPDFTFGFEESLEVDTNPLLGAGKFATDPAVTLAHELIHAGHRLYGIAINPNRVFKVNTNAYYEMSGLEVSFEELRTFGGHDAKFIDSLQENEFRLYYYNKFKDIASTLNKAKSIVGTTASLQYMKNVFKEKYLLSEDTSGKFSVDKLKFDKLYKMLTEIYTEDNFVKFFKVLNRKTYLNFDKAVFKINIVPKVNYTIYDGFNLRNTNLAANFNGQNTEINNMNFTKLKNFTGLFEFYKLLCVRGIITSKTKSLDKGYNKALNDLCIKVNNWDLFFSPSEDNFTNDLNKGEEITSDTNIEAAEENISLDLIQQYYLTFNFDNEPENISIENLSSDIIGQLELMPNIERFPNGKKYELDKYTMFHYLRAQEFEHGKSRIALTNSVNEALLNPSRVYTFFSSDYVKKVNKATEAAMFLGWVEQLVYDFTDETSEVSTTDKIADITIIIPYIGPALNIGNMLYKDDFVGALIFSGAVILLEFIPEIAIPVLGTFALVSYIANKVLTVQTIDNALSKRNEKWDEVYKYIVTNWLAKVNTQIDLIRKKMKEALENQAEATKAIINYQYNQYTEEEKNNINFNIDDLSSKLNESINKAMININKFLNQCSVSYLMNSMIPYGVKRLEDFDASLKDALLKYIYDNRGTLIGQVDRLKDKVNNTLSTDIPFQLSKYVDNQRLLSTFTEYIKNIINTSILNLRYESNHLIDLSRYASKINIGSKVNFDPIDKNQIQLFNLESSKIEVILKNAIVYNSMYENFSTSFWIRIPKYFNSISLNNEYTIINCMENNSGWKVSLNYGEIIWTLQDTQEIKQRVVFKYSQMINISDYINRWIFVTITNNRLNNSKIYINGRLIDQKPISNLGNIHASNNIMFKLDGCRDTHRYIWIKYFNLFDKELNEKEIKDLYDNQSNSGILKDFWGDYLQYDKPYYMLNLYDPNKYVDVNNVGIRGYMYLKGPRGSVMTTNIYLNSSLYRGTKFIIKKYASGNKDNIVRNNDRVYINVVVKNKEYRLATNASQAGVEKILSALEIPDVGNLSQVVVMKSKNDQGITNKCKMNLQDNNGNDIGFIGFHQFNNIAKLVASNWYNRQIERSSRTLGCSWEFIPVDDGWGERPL

The assay addresses Botulinum neurotoxin type A (Clostridium botulinum) (UniProt P0DPI0). Put plainly: BoNT/A light chain protease inhibitors, biochemical, multiplex microsphere flow cytometry, validation set (AID 588460). Conditions: at 10 µM, active compounds read high.
In the case of `CC(=O)C1=C(O)C(=O)OC1c1ccc(C)cc1` (stereo unspecified), the inhibition was 1.4% (inactive). For the molecule `COc1ccc(Cc2noc(CN(C)CC3(N4CCOCC4)CCCCC3)n2)cc1OC`, the inhibition is 4.3% (inactive). Turning to `C=CCc1ccccc1OCC(O)CNC(C)C` (stereo unspecified), the inhibition is 0.4% (inactive). For `CC(=O)c1cn(C)c(=O)[nH]c1=O` the value was 1.3% (inactive); for `CC(=O)CCc1c(C)c2cccc(C)c2[nH]c1=O`, 0.8% (inactive). For `CCN(CC)CCOC(=O)C1(C2CCCCC2)CCCCC1` the value was 1% (inactive); for `CC1(C)O[C@@H]2C[C@H]3[C@@H]4C[C@H](F)C5=CC(=O)CC[C@]5(C)[C@H]4[C@@H](O)C[C@]3(C)[C@]2(C(=O)CO)O1`, -0.8% (inactive); for `CCc1cc(=O)oc2cc(C)c(CN3CCCC(C)C3)c(O)c12` (stereo unspecified), -0.1% (inactive). On to `Cc1cnc(C(=O)NCCc2ccc(S(=O)(=O)NC(=O)NC3CCCCC3)cc2)cn1`, for which the inhibition was -0.2% (inactive). For `CC(=O)N1CCN(c2ccc(OC[C@H]3CO[C@](Cn4ccnc4)(c4ccc(Cl)cc4Cl)O3)cc2)CC1` the value was -1.1% (inactive). For the molecule `CCOC(=O)C(=Cc1ccccc1OC)C(=O)OCC`, the inhibition was -2.6% (inactive). For `Cc1nc2c(c3c1[nH]c1ccccc13)C(=O)CC(C)(C)C2`, the inhibition is 0.3% (inactive). For `CC(=O)N(CCC(Cc1ccccc1)c1ccco1)Cc1ccco1` (stereo unspecified) the value was 1.7% (inactive); for `O=C1OC(c2ccc(O)cc2)(c2ccc(O)cc2)c2ccccc21`, -0.8% (inactive); for `Cc1cnc(C(=O)N2CCCC(C(=O)c3ccc(Cl)cc3C)C2)cn1` (stereo unspecified), 0.4% (inactive). Turning to `CC(C)(C)c1csc(N/N=C/c2cccnc2)n1`, the inhibition was 0.5% (inactive).

Values taken from PubChem BioAssay.
